Reference: PubChem BioAssay (NCATS)
Inconclusive results are not listed. Where a structure was tested more than once in an assay, its records may differ in their call. Activity calls are given as the source filed them. Unless noted, the call rests on the fitted dose curve; in most records, active means well fitted curve in the direction sought with a large enough effect; inconclusive means small, poorly fitted or top-dose-only effect, or another doubt; inactive means no such curve, though single readings can be large; an effect the other way counts as inactive or inconclusive.

Legend:
[1] = biological target: Tumor susceptibility gene 101 protein (Homo sapiens) (UniProt Q99816); assay: qHTS Validation Assay for Iinhibitors of HIV-1 Budding by Blocking the Interaction of PTAP/TSG101 (AID 485342; calls by dose curve; further: 0% is about no effect)
Tumor susceptibility gene 101 protein (Homo sapiens), sequence (Q99816 whole entry, looked up, the tested form may be a part): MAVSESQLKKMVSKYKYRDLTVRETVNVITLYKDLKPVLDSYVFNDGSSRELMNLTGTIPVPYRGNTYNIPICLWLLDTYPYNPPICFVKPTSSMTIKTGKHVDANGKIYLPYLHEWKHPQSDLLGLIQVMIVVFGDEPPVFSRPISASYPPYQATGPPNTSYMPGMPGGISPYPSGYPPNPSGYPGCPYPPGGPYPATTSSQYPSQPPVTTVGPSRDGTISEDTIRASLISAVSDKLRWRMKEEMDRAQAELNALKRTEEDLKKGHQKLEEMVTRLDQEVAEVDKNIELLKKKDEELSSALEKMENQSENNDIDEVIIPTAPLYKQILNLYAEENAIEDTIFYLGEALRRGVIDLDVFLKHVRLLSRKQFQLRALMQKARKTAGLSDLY
Outline: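 Tsg101 binding domain (10 uM final) in pH 7.5 HEPES/NaCl/Tween 20/EDTA/TCEP buffer was mixed with pin-transferred compounds, then FITC-labeled PTAP peptide (50 nM final) was added; after 20 min at r.t., fluorescence polarization was read.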

[2] = biological target: Beta-2 adrenergic receptor (Homo sapiens) (UniProt P07550); assay: qHTS validation assay of beta-arrestin-biased ligands of beta2-adrenergic receptor (AID 485366); further: 0% is about no effect
Beta-2 adrenergic receptor (Homo sapiens), sequence (P07550 whole entry, looked up): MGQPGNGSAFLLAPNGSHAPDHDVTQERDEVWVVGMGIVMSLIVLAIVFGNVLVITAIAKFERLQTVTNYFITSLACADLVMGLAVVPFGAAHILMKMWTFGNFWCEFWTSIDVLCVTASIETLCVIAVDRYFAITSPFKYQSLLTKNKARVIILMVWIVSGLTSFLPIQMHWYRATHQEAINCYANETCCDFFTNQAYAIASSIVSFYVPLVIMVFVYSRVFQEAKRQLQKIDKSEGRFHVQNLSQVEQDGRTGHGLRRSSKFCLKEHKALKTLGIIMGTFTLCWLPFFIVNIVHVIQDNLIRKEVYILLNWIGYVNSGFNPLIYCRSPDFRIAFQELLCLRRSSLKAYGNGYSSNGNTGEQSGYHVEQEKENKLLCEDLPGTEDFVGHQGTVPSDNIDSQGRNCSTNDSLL
Outline: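 Screening used a titration range of up to 46 microM in a beta-arrestin recruitment Tango luciferase assay. Cells in 1% FBS medium were treated 18 hr at 37 degrees C, and luminescence was normalized to %Activity.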

[3] = biological target: Thioredoxin reductase 1, cytoplasmic (Rattus norvegicus) (UniProt O89049); assay: qHTS Assay for Substrates of Mammalian Selenoprotein Thioredoxin Reductase 1 (TrxR1) (AID 488772);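 further: series mostly up to about 57 µM; 0% is about no effect; a drop in NADPH fluorescence below the no-compound background marks a TrxR1 substrate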
Thioredoxin reductase 1, cytoplasmic (Rattus norvegicus), sequence (O89049 whole entry, looked up): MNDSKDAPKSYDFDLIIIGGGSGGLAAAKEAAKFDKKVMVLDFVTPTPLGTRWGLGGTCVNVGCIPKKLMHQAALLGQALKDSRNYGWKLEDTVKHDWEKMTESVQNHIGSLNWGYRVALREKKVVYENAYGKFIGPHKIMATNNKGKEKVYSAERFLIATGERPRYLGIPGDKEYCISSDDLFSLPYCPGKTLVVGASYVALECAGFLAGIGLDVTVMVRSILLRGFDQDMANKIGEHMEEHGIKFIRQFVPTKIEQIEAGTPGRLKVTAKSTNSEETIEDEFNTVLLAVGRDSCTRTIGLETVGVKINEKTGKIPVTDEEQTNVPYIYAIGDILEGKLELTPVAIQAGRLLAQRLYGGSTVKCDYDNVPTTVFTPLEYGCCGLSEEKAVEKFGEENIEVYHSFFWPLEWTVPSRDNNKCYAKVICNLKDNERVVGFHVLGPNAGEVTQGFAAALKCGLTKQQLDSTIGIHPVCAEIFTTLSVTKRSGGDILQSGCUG
Outline: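 In this dual-purpose format, potential substrates are identified from the first fluorescence read after selenite addition, not from the 8-minute delta. Rat enzyme is preincubated with NADPH and then with compound at ~22 deg C.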

[4] = biological target: M-phase phosphoprotein 8 (Homo sapiens) (UniProt Q99549); assay: qHTS Validation Assay for Inhibitors for MPP8 Chromodomain Interactions with Methylated Histone Tails (AID 488949); further: nearly all actives have a fitted effect of over 55% in size; further: potency means the concentration at half of the fitted maximal effect
M-phase phosphoprotein 8 (Homo sapiens), sequence (Q99549 whole entry, looked up): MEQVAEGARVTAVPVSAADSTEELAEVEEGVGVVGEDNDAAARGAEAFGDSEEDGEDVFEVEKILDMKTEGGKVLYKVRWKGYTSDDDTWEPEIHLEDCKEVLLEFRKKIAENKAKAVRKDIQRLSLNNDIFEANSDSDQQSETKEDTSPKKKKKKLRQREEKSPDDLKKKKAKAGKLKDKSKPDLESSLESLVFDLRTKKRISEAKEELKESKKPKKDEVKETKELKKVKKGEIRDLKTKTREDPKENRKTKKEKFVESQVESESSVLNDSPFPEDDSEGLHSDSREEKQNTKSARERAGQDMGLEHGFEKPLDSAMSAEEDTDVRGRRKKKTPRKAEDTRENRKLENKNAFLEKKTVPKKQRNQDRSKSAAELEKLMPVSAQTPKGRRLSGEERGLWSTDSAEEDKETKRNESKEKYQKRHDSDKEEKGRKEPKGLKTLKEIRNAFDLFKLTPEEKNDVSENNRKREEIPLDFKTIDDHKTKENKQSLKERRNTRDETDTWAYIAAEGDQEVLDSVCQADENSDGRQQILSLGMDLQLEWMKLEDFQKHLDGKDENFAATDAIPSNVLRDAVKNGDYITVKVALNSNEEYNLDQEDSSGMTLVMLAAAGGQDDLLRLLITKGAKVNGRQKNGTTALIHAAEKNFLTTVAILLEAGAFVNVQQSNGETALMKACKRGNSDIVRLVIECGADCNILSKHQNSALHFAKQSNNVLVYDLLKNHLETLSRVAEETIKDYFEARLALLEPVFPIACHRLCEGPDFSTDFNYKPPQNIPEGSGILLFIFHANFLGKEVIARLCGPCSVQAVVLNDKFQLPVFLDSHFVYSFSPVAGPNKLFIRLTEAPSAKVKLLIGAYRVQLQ
Outline: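 MPP8 (50 nM) was preincubated with biotinylated H3(1-18)K9me3 peptide (50 nM) in PBS pH 7.4, 0.01% Tween-20 for 30 min at room temperature, then with compounds for 30 min; binding was detected by AlphaScreen.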

[5] = biological target: Chromobox protein homolog 1 (Homo sapiens) (UniProt P83916); assay: qHTS Validation Assay for Inhibitors of HP1-beta Chromodomain Interactions with Methylated Histone Tails (AID 488953); further: nearly all actives have a fitted effect of over 50% in size; further: potency means the concentration at half of the fitted maximal effect
Outline: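 AlphaScreen proximity signal from streptavidin donor and nickel chelate acceptor beads (final 10 ug/mL) after 30 min dark incubation. Compounds had 30 min at room temperature with preformed complex of 50 nM HP1-beta and 50 nM b-H3(1-18)K9me3 in PBS pH 7.4 with 0.01% Tween-20.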

[6] = biological target: Methanococcus maripaludis chaperonin (MmCpn) (UniProt Q6LX38); assay: High-Throughput Screening for Modulators of Cytosolic Chaperonin Activity: MmCpn Primary Screen (AID 488978);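 further: 50 nM MmCpn enzyme hydrolysing 30 µM ATP at 37 °C; 0% is about no effect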
Outline: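 MmCpn (50 nM final) was preincubated with compound 5 min at RT, then 30 uM ATP (final) was added and the reaction ran 10 min at 37C. ADP produced was detected by Transcreener HTRF (ex 320 nm; em 590/665 nm).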

[7] = biological target: Transient receptor potential cation channel subfamily V member 1 (Homo sapiens) (UniProt Q8NER1); assay: HTS Assay for Compounds that Act as Enhancers of the Vanilloid Receptor 1 (AID 488979); further: 0% is about no effect
Outline: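 Calcium influx kinetics via Fluo-8 (480/520 nm) in TRPV1-expressing cells, 2000/well cultured overnight at 35.5C. Compound-alone read 3 min (agonist phase), followed by EC20 capsaicin challenge for 2 min (enhancer phase).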

[8] = biological target: Thyrotropin receptor (Homo sapiens) (UniProt P16473); assay: qHTS Assay for Antagonists of the Thyroid Stimulating Hormone Receptor (AID 488980); further: series mostly up to about 58 µM; 0% is about no effect
Outline: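 HEK293 cells transfected with human TSHR, suspended in HEPES-buffered HBSS with 70 uM RO 20-1724, were treated with compounds plus TSH at EC80 (4 nM final). cAMP was measured by competitive HTRF (cryptate anti-cAMP antibody, cAMP-d2 acceptor).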

[9] = biological target: D(1A) dopamine receptor (Homo sapiens) (UniProt P21728); assay: HTS Assay for Allosteric Agonists of the Human D1 Dopamine Receptor: Primary Screen for Agonists (AID 488981); further: potency means the concentration at half of the fitted maximal effect; on activation: 0% is about no effect
D(1A) dopamine receptor (Homo sapiens), sequence (P21728 whole entry, looked up): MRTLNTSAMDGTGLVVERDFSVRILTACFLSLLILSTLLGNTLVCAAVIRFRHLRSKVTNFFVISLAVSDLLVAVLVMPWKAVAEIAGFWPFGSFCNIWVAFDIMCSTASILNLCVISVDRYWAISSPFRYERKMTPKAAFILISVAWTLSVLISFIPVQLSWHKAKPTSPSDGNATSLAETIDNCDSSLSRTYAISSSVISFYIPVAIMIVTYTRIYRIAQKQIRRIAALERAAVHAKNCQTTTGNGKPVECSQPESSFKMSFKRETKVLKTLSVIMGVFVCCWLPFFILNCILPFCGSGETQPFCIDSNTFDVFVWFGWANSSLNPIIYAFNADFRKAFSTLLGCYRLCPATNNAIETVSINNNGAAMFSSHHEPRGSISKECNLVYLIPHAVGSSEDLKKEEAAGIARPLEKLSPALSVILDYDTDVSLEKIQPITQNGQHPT
Outline: (§1)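 Calcium flux in an inducible, force-coupled HEK293 Trex D1 line (overnight at 30 C): agonist mode is the 180 s kinetic read after compound; potentiator mode is the following 180 s read after dopamine at EC20.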

[10] = biological target: D(1A) dopamine receptor (Homo sapiens) (UniProt P21728); assay: HTS Assay for Allosteric Agonists of the Human D1 Dopamine Receptor: Primary Screen for Potentiators (AID 488982); further: potency means the concentration at half of the fitted maximal effect
Outline: as §1

[11] = biological target: D(1A) dopamine receptor (Homo sapiens) (UniProt P21728); assay: HTS Assay for Allosteric Agonists of the Human D1 Dopamine Receptor: Primary Screen for Antagonists (AID 488983);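 further: calcium flux response to an EC80 dopamine challenge measured with no-wash dye; nearly all actives have a fitted effect of over 65% in size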; further: potency means the concentration at half of the fitted maximal effect
Outline: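 Calcium-flux read-out in inducible HEK293 T-REx cells expressing D1, dye-loaded 30–90 min at room temperature. Kinetic reads: 180 s after compound (agonist phase), then 180 s after an EC80 dopamine challenge.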

[12] = Validation screen for small molecules that induce genotoxicity in human embryonic kidney (HEK293T) cells expressing luciferase-tagged ELG1 (AID 493106); further: 0% is about no effect
Outline: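 ELG1-luciferase reporter readout (ONE-Glo, 30 min, room temperature) after 16 hr compound treatment at 37 °C of HEK293T cells at 2,000 per well. Rising luminescence flags genotoxic stress.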

[13] = biological target: Thyrotropin-releasing hormone receptor (Homo sapiens) (UniProt P34981); assay: qHTS for Small Molecule Agonists and Allosteric Enhancers of Human TRH Receptor: Validation Screen for Agonists (AID 493127;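 active means calcium activation more than 3 SD above the typical response in the agonist read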;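 further: intracellular calcium rise by fluo-8 fluorescence before TRH EC20 addition; 0% is about no effect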); details: TRH receptor agonist cell assay; at 2 µM; stronger effect = higher value
Outline: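 Compound-evoked intracellular calcium release in fluo-8-loaded TRHR cells, read kinetically on FDSS (Ex 480/Em 530, 1 s/cycle) after 23 nL pintool transfer. Agonist phase preceded 10 nM TRH EC20 addition.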

[14] = biological target: ATP-dependent 6-phosphofructokinase (Trypanosoma brucei brucei) (UniProt O15648); assay: qHTS Validation Assay to Find Inhibitors of T. brucei phosphofructokinase (AID 485368); further: potency means the concentration at half of the fitted maximal effect
ATP-dependent 6-phosphofructokinase (Trypanosoma brucei brucei), sequence (O15648 whole entry, looked up): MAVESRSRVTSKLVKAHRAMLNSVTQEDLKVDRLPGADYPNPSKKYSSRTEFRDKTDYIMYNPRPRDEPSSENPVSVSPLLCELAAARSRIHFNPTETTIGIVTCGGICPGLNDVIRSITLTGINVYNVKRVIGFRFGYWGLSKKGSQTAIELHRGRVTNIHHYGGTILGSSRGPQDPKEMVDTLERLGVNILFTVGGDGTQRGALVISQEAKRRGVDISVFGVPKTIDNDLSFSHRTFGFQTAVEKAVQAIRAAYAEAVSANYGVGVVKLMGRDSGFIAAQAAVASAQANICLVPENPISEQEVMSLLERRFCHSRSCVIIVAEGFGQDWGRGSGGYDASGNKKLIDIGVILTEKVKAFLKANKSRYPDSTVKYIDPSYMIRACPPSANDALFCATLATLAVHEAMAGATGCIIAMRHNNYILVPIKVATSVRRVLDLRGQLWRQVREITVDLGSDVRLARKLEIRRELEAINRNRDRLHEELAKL
Outline: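 PFK-generated ADP was measured after 45 min at room temperature using ADP-Glo. The reaction contained 0.5 mM F6P and 0.1 mM ATP.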

[15] = Quantitative high throughput screen for delayed death inhibitors of the malarial parasite plastid, 96 hour incubation (AID 488745); further: potency means the concentration at half of the fitted maximal effect; nearly all actives have a fitted effect of over 70% in size
Outline: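 Decreased firefly luciferase luminescence indicates inhibited growth of reporter-integrated P. falciparum after two generations (96 h, 37 C, 5% CO2). Infected erythrocytes at 0.1% parasitemia, 2% hematocrit, in Albumax-supplemented RPMI 1640.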

[16] = biological target: Flap endonuclease 1 (Homo sapiens) (UniProt P39748); assay: qHTS Validation Assay for the Inhibitors of Human Flap endonuclease 1 (FEN1) (AID 488816); further: potency means the concentration at half of the fitted maximal effect
Outline: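 qHTS format: compounds and 10 nM FEN1 incubated 15 min at room temperature before adding 50 nM substrate. Cleavage followed by reads at 0 and 15 min; normalized data fitted to a four-parameter Hill curve.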

[17] = biological target: ATPase family AAA domain-containing protein 5 (Homo sapiens) (UniProt Q96QE3); assay: Validation screen for small molecules that inhibit ELG1-dependent DNA repair in human embryonic kidney (HEK293T) cells expressing luciferase-tagged ELG1 (AID 493107); further: potency means the concentration at half of the fitted maximal effect; nearly all actives have a fitted effect of over 70% in size
ATPase family AAA domain-containing protein 5 (Homo sapiens), sequence (Q96QE3 whole entry, looked up, the tested form may be a part): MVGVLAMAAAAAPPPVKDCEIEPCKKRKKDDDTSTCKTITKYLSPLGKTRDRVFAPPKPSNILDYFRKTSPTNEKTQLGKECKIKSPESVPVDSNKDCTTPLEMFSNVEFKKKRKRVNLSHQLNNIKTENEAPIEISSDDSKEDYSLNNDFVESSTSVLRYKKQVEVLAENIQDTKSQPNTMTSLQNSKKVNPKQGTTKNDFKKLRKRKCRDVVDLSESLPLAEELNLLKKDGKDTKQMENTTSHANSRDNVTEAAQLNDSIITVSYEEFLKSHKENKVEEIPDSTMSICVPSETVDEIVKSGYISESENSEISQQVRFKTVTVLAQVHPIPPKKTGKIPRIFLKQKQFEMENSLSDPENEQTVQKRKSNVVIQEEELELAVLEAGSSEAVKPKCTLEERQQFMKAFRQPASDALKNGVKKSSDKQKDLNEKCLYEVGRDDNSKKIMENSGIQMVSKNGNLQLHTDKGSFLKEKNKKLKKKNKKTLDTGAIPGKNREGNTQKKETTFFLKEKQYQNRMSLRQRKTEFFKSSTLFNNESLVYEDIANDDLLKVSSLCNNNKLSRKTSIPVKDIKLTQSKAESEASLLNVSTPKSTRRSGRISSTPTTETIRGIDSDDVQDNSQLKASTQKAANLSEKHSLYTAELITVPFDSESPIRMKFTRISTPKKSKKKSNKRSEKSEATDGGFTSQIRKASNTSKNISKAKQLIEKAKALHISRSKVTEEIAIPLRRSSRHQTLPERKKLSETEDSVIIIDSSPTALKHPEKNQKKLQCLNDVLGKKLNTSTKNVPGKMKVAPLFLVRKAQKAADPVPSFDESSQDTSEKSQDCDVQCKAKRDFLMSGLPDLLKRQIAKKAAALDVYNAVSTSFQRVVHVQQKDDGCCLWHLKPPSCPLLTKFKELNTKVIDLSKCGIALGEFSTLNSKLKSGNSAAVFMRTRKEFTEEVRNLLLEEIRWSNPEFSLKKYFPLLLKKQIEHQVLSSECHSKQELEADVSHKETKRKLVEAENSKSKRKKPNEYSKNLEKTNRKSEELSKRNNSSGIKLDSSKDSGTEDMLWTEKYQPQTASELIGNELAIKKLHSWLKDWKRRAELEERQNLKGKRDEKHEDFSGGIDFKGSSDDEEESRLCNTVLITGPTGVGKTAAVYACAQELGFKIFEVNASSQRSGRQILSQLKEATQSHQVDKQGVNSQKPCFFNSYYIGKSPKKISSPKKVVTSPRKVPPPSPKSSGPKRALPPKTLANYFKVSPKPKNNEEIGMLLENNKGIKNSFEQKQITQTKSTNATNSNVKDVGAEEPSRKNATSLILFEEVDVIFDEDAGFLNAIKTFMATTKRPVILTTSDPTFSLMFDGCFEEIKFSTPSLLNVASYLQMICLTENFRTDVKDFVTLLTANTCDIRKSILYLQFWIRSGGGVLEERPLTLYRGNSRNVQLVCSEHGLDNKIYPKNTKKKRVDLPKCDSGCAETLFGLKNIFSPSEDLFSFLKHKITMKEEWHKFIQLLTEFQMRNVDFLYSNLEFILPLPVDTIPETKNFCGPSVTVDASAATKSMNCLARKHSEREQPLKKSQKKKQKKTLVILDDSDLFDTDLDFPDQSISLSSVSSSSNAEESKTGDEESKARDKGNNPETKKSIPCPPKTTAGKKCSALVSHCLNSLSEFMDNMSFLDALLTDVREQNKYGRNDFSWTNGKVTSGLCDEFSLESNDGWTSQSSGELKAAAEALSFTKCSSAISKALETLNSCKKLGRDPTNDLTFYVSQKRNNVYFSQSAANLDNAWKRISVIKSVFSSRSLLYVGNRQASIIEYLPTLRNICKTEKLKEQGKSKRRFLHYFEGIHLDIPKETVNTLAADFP
Outline: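 Luciferase read-out, ONE-Glo, 30 min at room temperature, follows 16 h co-exposure at 37 C of compound and the DNA-damaging agent 5-fluorouridine. Cells: HEK293T with ELG1-luciferase fusion, 2,000 per well, DMSO as vehicle.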

[18] = biological target: Thioredoxin reductase 1, cytoplasmic (Rattus norvegicus) (UniProt O89049); assay: qHTS Assay for Inhibitors of Mammalian Selenoprotein Thioredoxin Reductase 1 (TrxR1) (AID 488773); details: Potency: inhibition; further: nearly all actives have a fitted effect of over 40% in size; further: potency means the concentration at half of the fitted maximal effect
Outline: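 Inhibition is scored from the loss of NADPH fluorescence between first and last reads of an 8-min kinetic run. Selenite (400 uM) was the substrate, added after 15 min compound preincubation at room temperature.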

[19] = biological target: ATP-dependent 6-phosphofructokinase (Trypanosoma brucei brucei) (UniProt O15648); assay: qHTS Assay to Find Inhibitors of T. brucei phosphofructokinase: hit validation (AID 492961);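 further: luminescence reports ADP formed as PFK phosphorylates fructose-6-phosphate with ATP; series mostly up to about 51 µM; on the % scale 0 is the no-effect control and ±100 the full control effect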
Outline: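 ADP-Glo luminescence read-out of ADP formed by 1.25 nM PFK from 0.1 mM ATP and 0.5 mM F6P (TEA pH 8.0, 45 min, RT). Compounds titrated; activity normalized to no-enzyme and full-enzyme controls.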

Cc1ccc(S(=O)(=O)N[C@@H](CCCCN)C(=O)CCl)cc1
inactive: outcome [1] | outcome [2] | outcome [3] | Potency [4] | Potency [5] | outcome [6] | outcome [7] | outcome [8] | Potency [9] | Potency [10] | Potency [11] | Potency [12] | activation [13] -0.625%

O=c1c(O)c(-c2ccc(O)c(O)c2)oc2cc(O)cc(O)c12
active: Potency [14] 6.75 µM | Potency [15] 10.4 µM | Potency [16] 2.38 µM | Potency [10] 4.11 µM | Potency [17] 20.6 µM
39.8 µM (active) and inactive: Potency [4]

O=c1[nH]c2ccccc2n1CCCN1CCC(n2c(=O)[nH]c3cc(Cl)ccc32)CC1
active: Potency [15] 1.17 µM | Potency [17] 16.4 µM
inactive: outcome [1] | outcome [2] | outcome [3] | Potency [18] | Potency [4] | outcome [6] | outcome [7] | outcome [8] | Potency [9] | Potency [10] | outcome [19] | Potency [12]

Cc1cc2c(C(C)C)c(O)c(O)c(C=O)c2c(O)c1-c1c(C)cc2c(C(C)C)c(O)c(O)c(C=O)c2c1O
active: Potency [18] 15 µM | Potency [16] 11.9 µM | Potency [4] 15 µM | Potency [5] 10 µM | Potency [9] 22.4 µM | Potency [17] 8.2 µM

O=C(NC(O)C(Cl)(Cl)Cl)NC(O)C(Cl)(Cl)Cl (stereo not drawn)
inactive: outcome [19]

CN(C)CCC=C1c2ccccc2CCc2ccccc21
inactive: Potency [4] | Potency [10]
active: Potency [11] 1.12 µM
